Compound activity: PubChem, National Center for Advancing Translational Sciences (NCATS)
Shown are actives, neighbours in structure and some others; about 8.3% of the full set was active somewhere.
MCF10A rereplic – A quantitative high throughput screen for small molecules that induce DNA re-replication in MCF 10a normal breast cells. Potency, µM (doses to about 46.1 µM), without a hit: at the highest dose activity, positive = re-replication, hits mostly activators. AID 624296, 2012. 350,000 compounds, 2.9% hits. MCF 10A DNA re-replication, Hoechst nuclear intensity, 48 h; further: potency means the concentration at half of the fitted maximal effect; % of control where 0% means no effect; nearly all actives have a fitted effect of over 50% in size
RORg inh – qHTS for inhibitors of ROR gamma transcriptional activity; Drosophila S2 Gal4-RORgamma UAS-luciferase reporter, 20 h; Potency, µM (highest dose often 53.6 µM), without a hit: top-dose activity change, negative = inhibition, actives largely listed as inhibitors; 310,000 compounds, 5.4% hits; AID 2551, 2010; further: potency means the concentration at half of the fitted maximal effect; on the % scale 0 is the no-effect control and ±100 the full control effect; nearly all actives have a fitted effect of over 60% in size
Target sequence (P51450 whole entry, looked up, the tested form may be a part): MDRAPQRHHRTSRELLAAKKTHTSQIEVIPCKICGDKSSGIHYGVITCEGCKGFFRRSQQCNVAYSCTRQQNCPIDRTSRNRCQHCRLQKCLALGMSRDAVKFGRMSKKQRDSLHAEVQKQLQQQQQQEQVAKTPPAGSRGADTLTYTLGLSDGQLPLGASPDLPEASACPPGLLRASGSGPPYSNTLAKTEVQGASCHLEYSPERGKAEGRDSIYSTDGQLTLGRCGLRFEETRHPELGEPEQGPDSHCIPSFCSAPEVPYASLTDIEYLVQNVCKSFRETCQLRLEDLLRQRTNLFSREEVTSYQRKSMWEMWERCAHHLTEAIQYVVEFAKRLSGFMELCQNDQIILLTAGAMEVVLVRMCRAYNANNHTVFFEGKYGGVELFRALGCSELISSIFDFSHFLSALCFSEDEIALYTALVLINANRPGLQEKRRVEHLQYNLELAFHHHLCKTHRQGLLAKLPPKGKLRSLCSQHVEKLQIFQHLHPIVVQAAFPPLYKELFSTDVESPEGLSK
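Stable Schneider cell line, Gal4 DNA-binding domain fused to ROR gamma, UAS-luciferase. Cmpd 1 hr RT → CuSO4 700 uM final → 20 hr RT → luciferase reagent 10 min → luminescence.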
BCR signal inh – qHTS Assay to Find Inhibitors of Chronic Active B-Cell Receptor Signaling. ABC-DLBCL IkBa-CBG/CBR reporter, luminescence ratio, 4 h. Potency, µM (top dose mostly 46.1 µM), inactives show at the highest dose activity change, negative = inhibition, most hits filed as inhibitors. 340,000 compounds, 0.05% hits. AID 493014, 2011; active means well fitted inhibition curve with a large enough effect in the signal ratio, with a control signal flat, not every such curve was filed as active; inconclusive means small, poorly fitted or top-dose-only effect, or effect the other way, or a change in a side signal; the % refers to the signal ratio;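 further: potency means the concentration at half of the fitted maximal effect; plate controls were basal doxycycline-induced cells for no effect and cells given 10 µM MG132 for full effect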
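Concentration-response series (up to 46 uM) were applied to TMD8 dual-reporter cells for 4 h at 37C with doxycycline. Green/red ratio, after filter-overlap correction, defined %Activity; red signal alone was normalised to basal cells and zero luminescence.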
SW480 rereplic – A quantitative high throughput screen for small molecules that induce DNA re-replication in SW480 colon adenocarcinoma cells; 340,000 compounds, 1.8% hits; Potency, µM (top dose mostly 46.1 µM), inactives show at the highest dose re-replication activation, actives largely listed as activators; SW480 DNA re-replication, Hoechst DNA content imaging, 48 h; further: potency means the concentration at half of the fitted maximal effect; % of control where 0% means no effect; nearly all actives have a fitted effect of over 55% in size
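250 cells/well; 23 nL cpd via pin tool; 48 hr, 37 C, 5% CO2; Hoechst 40 min; imager read of total nuclear intensity, ex 405/em 500-530 nm.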
Giardia kill – Small Molecules that selectively kill Giardia lamblia: qHTS. 340,000 compounds, 0.15% hits. AID 540267, 2011. activity change, % at 7.66 µM, hits read low. Giardia lamblia trophozoite viability; in the data active means activity change below about -80%; inconclusive means between about -30% and that limit;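 further: parasites exposed to compound for two days anaerobically before the ATP read; on the % scale 0 is the no-effect control and ±100 the full control effect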
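Giardia trophozoites, 100 cells per well, were exposed to compounds for 48 hrs at 37 deg C under anaerobic conditions; viability was then read as ATP content by bioluminescence after 15-30 min at room temperature.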
VP16 counter – VP16 counterscreen qHTS for inhibitors of ROR gamma transcriptional activity | Drosophila S2 Gal4-VP16 UAS-luciferase, luminescence, 20 h | Potency, µM (series often up to 53.6 µM), for the others: at the highest dose activity, negative = inhibition, hits mostly inhibitors | 310,000 compounds, 3.5% hits | AID 2546, 2010;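 further: Gal4-VP16 expression switched on by copper sulfate through the metallothionein promoter; potency means the concentration at half of the fitted maximal effect; on the % scale 0 is the no-effect control and ±100 the full control effect; nearly all actives have a fitted effect of over 50% in size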
Starred values were filed as active, the others as inactive; ? = inconclusive; · = no result shown; [ ] = another dose, or the depositor's remark. Unless noted, the call rests on the fitted dose curve; in most records, active means well fitted curve in the direction sought with a large enough effect; inconclusive means small, poorly fitted or top-dose-only effect, or another doubt; inactive means no such curve, though single readings can be large; an effect the other way counts as inactive or inconclusive.

SMILES | MCF10A rereplic | RORg inh | BCR signal inh | SW480 rereplic | Giardia kill | VP16 counter
CC[C@H](C)[C@H](NC(=O)[C@H](C)NC(=O)CNC(=O)[C@H](CCCN=C(N)N)NC(=O)[C@H](C)NC(=O)[C@H](CC(C)C)NC(=O)[C@H](CCC(=O)O)NC(=O)[C@H](CC(C)C)NC(=O)[C@H](C)NC(=O)[C@@H](N)CCC(=O)O)C(=O)N[C@@H](Cc1ccccc1)C(=O)N[C@@H](CCC(N)=O)C(=O)N[C@@H](C)C(=O)O | · | 9% | · | · | · | 4%
COc1cccc(C(=O)CC(=O)C(=O)Nc2cc(OC)c(OC)c(OC)c2)c1 | · | 0% | -1% | · | · | 0%
Cc1ccc(NC(=O)CN(C)C(=O)Cn2ncc(Cl)c(Cl)c2=O)cc1 | 3.3µM* | 16% | ? | ? | -2 | -9%
Cc1ccc(-n2c(-c3cnccn3)n[nH]c2=S)c(Br)c1 | -24% | 7.9µM* | 1% | -33%[1.84 µM] | 13 | -26%
Cn1nc(-c2cccnc2)nc2c(=O)n(C)c(=O)nc1-2 | · | · | · | · | -86* | ·
CC(=O)CCSc1ncnc2sc(-c3ccccc3)cc12 | 10% | -4% | 3% | 7% | -6 | 6%
O=S(=O)(c1ccccc1)N1CCN(C(=S)Nc2ccc(Br)cc2)CC1 | 2% | -35% | 11% | -2% | 15 | -3%
Cc1ccc(S(=O)(=O)N2CCN(c3nc(-c4ncco4)nc4ccccc34)CC2)cc1 | · | · | · | · | -28 | ·
Cc1ccccc1C(=O)Nc1nc(-c2cccnc2)cs1 | 0% | 1% | ? | 24% | 22 | 2%
CCCCOC(=O)c1ccc(NC(=S)NC(=O)c2c(Cl)cnn2C)cc1 | 20% | 14µM* | ? | -6% | 1 | ?
COc1ccc(OC)c(S(=O)(=O)N2CCC(C(=O)NC3CCCCC3)CC2)c1 | -1% | 29% | -6% | 2% | ? | -1%
COc1cccc(/C=C2/CCC(CN(C)C)C2=O)c1 (stereo not drawn) | 2.3µM* | · | · | 5.8µM* | -21 | ·
Cc1cccc(C)c1-n1c(C)cc(/C=N\Nc2ccc([N+](=O)[O-])cn2)c1C | 5.2µM* | -25% | ? | ? | 8 | -3%
CCOC(=O)C1CCC(CN(Cc2c(Cl)cccc2Cl)S(=O)(=O)c2ccc(F)c(C)c2)CC1 (stereo not drawn) | · | · | 0% | · | · | ·
COc1cc2nc(SCc3ccc(F)cc3)n(Cc3cccs3)c(=N)c2cc1OC | 24% | -1% | 10% | -10% | -4 | ?
Oc1ccccc1N1CCN(c2ncnc3scc(-c4ccccc4)c23)CC1 | 21µM* | 90% | ? | ? | -4 | -3%
O=C(c1cnccn1)N1CCC2(CC1)CCN(c1ccccc1)CC2 | · | 22% | · | · | · | -4%
O=C(O)c1ccc(C2CCCCC2)cn1 | 20% | 7.9µM* | 7% | -31% | 1 | ?
CC1(C)Cc2c(c(N3CCOCC3)nc3sc4c(NN)ncnc4c23)CS1 | 23µM* | 7.9µM* | ? | ? | 15 | 7.1µM*
CCOC(=O)CCc1c(C)c2ccc3c(c2oc1=O)CN(CCCO)CO3 | 7.3µM* | -2% | ? | ? | 10 | -5%
C=CCNC(=S)N/N=C/c1ccc(OCc2ccccc2Cl)cc1 | ? | 0.79µM* | -15% | 7.3µM* | 13 | 1.6µM*
CCOc1ccc(S(=O)(=O)N2CCN(C(=O)CCC(=O)N3CCOCC3)CC2)cc1 | 0% | · | 7% | 3% | -19 | ·
Cc1ccc(C2=NCCn3c2c2ccc([N+](=O)[O-])cc2[n+]3[O-])cc1 | 28% | · | 5% | ? | ? | ·
CCC1CCCCN1CCCNC(=O)C1CCC(CNS(=O)(=O)c2c(C)cc(C)cc2C)CC1 (stereo not drawn) | 10% | -3% | -4% | ? | 37 | -15%
CCN(Cc1ccccc1)C(=O)c1ccc2c(=O)n3c(nc2c1)CCC3 | 23% | · | 13% | -2% | 2 | ·
SMILES | MCF10A rereplic | RORg inh | BCR signal inh | SW480 rereplic | Giardia kill | VP16 counter
CC(C)CC(=NNC(=O)c1ccncc1)c1cc(Cl)ccc1O | ? | · | · | 1.2µM* | 10 | ·
CN(Cc1cc(=O)n2ccsc2n1)Cc1nc2ccccc2c(=O)[nH]1 | -2% | 7.9µM* | 6% | -19% | 4 | ?
N#CNC(=Nc1ccccc1)SCc1ccc(C(=O)O)cc1 | ? | 4% | -19% | 1% | 5 | 3%
CCc1ccc(NC(=O)c2ccc(F)c(S(=O)(=O)N3CCN(c4ccc(OC)cc4)CC3)c2)cc1 | · | · | 0% | · | · | ·
O=C(N/N=C/C=C/c1ccccc1)c1ccccc1Br | -4% | 3.2µM* | ? | -2% | -6 | ?
O=C1CCC/C(=N\NC(=O)COc2ccc(Cl)cc2)C1 | -7% | -11% | -3% | 2% | 12 | -7%
Cc1ccc(-c2cc(Cc3ccccn3)c(=O)[nH]n2)cc1 | ? | ? | 11% | 0% | 11 | -1%
CCc1ccccc1NC(=O)CN1CCN(CC(=O)Nc2ccc(-c3ccccc3)cc2)CC1 | ? | -2% | 2% | 8% | -4 | -12%
CCCc1ccc(/C=C2\C(=O)c3ccccc3C(O)=C2C(=O)OCC)cc1 | · | 11µM* | ? | · | · | ?
COC(=O)[C@H]1[C@@H](C)N(Cc2ccccc2)C(=O)N[C@H]1c1ccccc1 | ? | · | · | 0% | -8 | ·
CC(=O)c1ccc(NC(=S)N2c3ccccc3CC2C)cc1 (stereo not drawn) | -1% | ? | 3% | -16% | 3 | 0%
CC1CCN(c2nc3ccc(C(=O)O)cc3s2)CC1 | 1% | 0.89µM* | ? | -166% | -29 | 1.4µM*
O=C(Nc1cccc(C(F)(F)F)c1)C1CCN(S(=O)(=O)c2ccc(N3CCCC3=O)cc2)CC1 | 17% | ? | 5% | ? | -7 | 13µM*
FC(F)(F)c1cnc(N2CCN(C(=S)NCc3ccccc3)CC2)c(Cl)c1 | ? | -10% | ? | ? | -22 | -15%
O=C(N/N=C/c1cccc(Oc2ccccc2)c1)c1cccc(Br)c1 | ? | 10µM* | 1% | ? | -2 | ?
O=C1C(C=NCc2ccccn2)=C(O)c2ccccc21 | -3% | 2.5µM* | ? | -2% | 9 | 5µM*
CNC(=S)N1N=C(c2ccc(Br)cc2)CC1c1ccc(N(C)C)cc1 (stereo not drawn) | 26% | ? | 1% | 11% | -2 | 0%
O=C1c2ccccc2S(=O)(=O)N1Cc1nc2ccccc2s1 | -2% | 3.2µM* | ? | 6% | -6 | 4µM*
